Assay [1] can be described thus: inhibitors of TNFa-induced NFkB p65 translocation, primary screen, imaging, HUVEC, MLSMR starter and 10KST1 sets (AID 438;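 active means inhibition above 20% together with a positive visual image hit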;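 further: compound added about 3h40 before a 20 min TNFalpha stimulation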;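 on inhibition: signal is the nuclear over cytoplasmic p65 intensity ratio per well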). The following applies: HUVEC TNFa-induced p65 nuclear translocation; cell count: measured here: nuclei count (cytotoxicity indicator), at 2.08 µM; inhibition: at 2 µM, stronger effect = higher value, 0% TNFa-plus-vehicle, 100% no-TNFa wells.
The nature of assay [2]: inhibitors of mutant huntingtin aggregation, primary screen, imaging, exon1htt(103Q)mCFP cells, high-content imaging (AID 483;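 active means visual image review flags a hit and inhibition of aggregation exceeds 20%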;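 further: compound exposure lasted 3 days before fixation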;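 on nuclei count: percent of the per-plate median nuclei count of sample wells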). The following applies: exon1htt(103Q)mCFP cell line, aggregate imaging, at 2 µM; inhibition of aggregation: stronger effect = higher value; nuclei count: measured here: cell count, toxicity.
The nature of assay [3]: inhibitors of E-selectin induction by TNFa, primary screen, imaging, HUVEC, immunofluorescence, MLSMR starter and 10KST1 sets (AID 487;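 active means visually confirmed hit in the image check and inhibition above 20%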;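 on inhibition: signal is fraction of cell area covered by stained E-selectin grains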;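 on nuclei count: 100% = median nuclei count of all wells on the same plate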). The following applies: HUVEC TNFalpha-induced E-selectin immunofluorescence imaging, at 2 µM; inhibition: stronger effect = higher value; nuclei count: measured here: cell number, toxicity.
In assay [4] the target is Voltage-gated potassium channel subunit beta-2 (Rattus norvegicus) (UniProt P62483). The experiment in a line: KvBeta enzyme negative modulators, primary screen, biochemical, NADPH fluorescence (AID 622;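 active means fluorescence slope higher than the sample average by over 3 SD, cut at about -0.22 in these data, passing the limit was not always enough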;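 further: slope of raw intensity against log time taken from 70 to 1610 s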). The following applies: recombinant KvBeta, 4-cyanobenzaldehyde reduction, at 10 µM, stronger effect = higher value.
Assay [5] shares this target. As to the kind of experiment: KvBeta positive modulators, primary screen, biochemical, NADPH fluorescence (AID 623;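 active means NADPH fluorescence slope more negative than the mean of all samples by about 3 SD, 99.7% confidence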;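 further: fluorescence intensity change per second fitted from 20 to 320 s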). The following applies: Recombinant KvBeta, NADPH fluorescence decrease slope, 10 min; at 10 µM; stronger effect = lower value.
The target of assay [6] is Alpha-2C adrenergic receptor (Homo sapiens) (UniProt P18825). As to the kind of experiment: modulators of alpha2C/GIRK thallium flux, primary screen, cell-based, HEK293 alpha2C/GIRK1/2 (AID 624;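 active means fluorescence slope after compound addition differing from the mean of all screened samples at 99.7% confidence, in either direction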;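 further: slope of fluorescence ratio to pre-addition baseline per second over 15 to 24 s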). The following applies: thallium flux BTC fluorescence, at 10 µM, actives lie on both sides.
A short description of assay [7]: inhibitors of Sendai virus-induced IRF3 signaling, primary screen, TLR/RLR signaling modifier project, cell-based, Sendai virus stimulus, luciferase, 10K MLSCN set (AID 602276).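 Further: firefly luciferase from ISG56 promoter only with Renilla not read in this screen; 0% = Sendai virus plus DMSO and 100% = medium plus DMSO without virus.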 The following applies: HEK293 RL24 IRF3 luciferase reporter, at 10 µM, stronger effect = higher value.
Assay [8] can be described thus: inhibitors of poly I:C-induced TLR3 signaling, primary screen, cell-based, poly I:C stimulus, luciferase, 10K MLSCN set (AID 602277;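 active means inhibition of the reporter signal at or above 50%; inactive means inhibition below 50%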). The following applies: HEK293-TLR3 RL24 IRF3 luciferase reporter, at 10 µM, stronger effect = higher value.

Active and inactive are the calls of the source.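 How the source made its calls, unless noted: active means inhibition at or above 50% at 10 µM; inactive means inhibition below 50%.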

Voltage-gated potassium channel subunit beta-2 (Rattus norvegicus), sequence (P62483 whole entry, looked up): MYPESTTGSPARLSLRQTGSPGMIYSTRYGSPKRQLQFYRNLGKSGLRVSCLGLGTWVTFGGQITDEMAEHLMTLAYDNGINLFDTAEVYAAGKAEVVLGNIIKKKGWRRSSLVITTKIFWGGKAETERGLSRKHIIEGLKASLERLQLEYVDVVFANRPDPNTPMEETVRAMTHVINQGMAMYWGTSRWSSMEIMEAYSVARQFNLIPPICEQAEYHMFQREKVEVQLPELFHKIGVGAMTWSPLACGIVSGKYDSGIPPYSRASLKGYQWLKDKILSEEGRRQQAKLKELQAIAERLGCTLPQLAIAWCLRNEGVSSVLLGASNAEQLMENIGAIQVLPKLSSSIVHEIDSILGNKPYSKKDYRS
Alpha-2C adrenergic receptor (Homo sapiens), sequence (P18825 whole entry, looked up): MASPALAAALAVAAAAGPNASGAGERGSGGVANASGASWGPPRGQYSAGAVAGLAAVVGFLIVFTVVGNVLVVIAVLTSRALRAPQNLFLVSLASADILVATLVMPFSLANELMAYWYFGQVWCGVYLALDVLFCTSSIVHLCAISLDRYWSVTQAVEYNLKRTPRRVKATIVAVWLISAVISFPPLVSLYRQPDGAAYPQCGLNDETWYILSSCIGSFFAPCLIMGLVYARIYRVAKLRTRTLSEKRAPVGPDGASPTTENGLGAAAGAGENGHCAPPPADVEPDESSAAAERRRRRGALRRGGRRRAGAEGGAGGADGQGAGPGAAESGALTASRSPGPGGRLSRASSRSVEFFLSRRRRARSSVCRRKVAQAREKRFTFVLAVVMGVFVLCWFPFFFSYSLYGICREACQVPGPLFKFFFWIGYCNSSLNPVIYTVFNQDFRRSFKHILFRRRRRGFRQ

Consider `Cc1ccc(-c2nc3cc(N)ccc3o2)cc1`, for which, in assay [1], the cell count stood at 463. Further, the inhibition was 1.1% (inactive) in assay [1], -58.1% (inactive) in assay [3], 2.48% (inactive) in assay [7] and -58.1% (inactive) in assay [8]. Also, in assay [2], the inhibition of aggregation was 11.7% (inactive). Also, the nuclei count in assay [2] came out at 101%; in assay [3], 115%. In addition, the fluorescence slope in assay [4] is -0.0326 (active). The NADPH fluorescence slope in assay [5] is -3.4e-05 (inactive). Also, in assay [6], the slope is 0.00542 (inactive).
As for `Cc1cccc(NC(=O)c2cc3ccccc3o2)c1`, in assay [1], the cell count was found to be 549. In addition, the inhibition in assay [1] was -23% (inactive); in assay [3], 15.3% (inactive); in assay [7] it was -17.2% (inactive); in assay [8], -74.5% (inactive). The inhibition of aggregation in assay [2] was 10.7% (inactive). Further, the nuclei count was determined as 103% in assay [2] and 157% in assay [3]. Further, the fluorescence slope in assay [4] is -0.506 (inactive). The NADPH fluorescence slope in assay [5] is 1.8e-05 (inactive). Besides, the slope in assay [6] is 0.00578 (inactive).
Take `COc1ccccc1S(=O)(=O)Cc1ccc(C(=O)N2CCN(c3ccccn3)CC2)o1`: the cell count in assay [1] was determined as 624. Further, the inhibition was -4% (inactive) in assay [1], -53.1% (inactive) in assay [3], 20.6% (inactive) in assay [7] and 15.8% (inactive) in assay [8]. The inhibition of aggregation in assay [2] is 0.9% (inactive). The nuclei count came to 106% in assay [2] and 104% in assay [3]. Besides, the fluorescence slope in assay [4] is -0.517 (inactive). The NADPH fluorescence slope in assay [5] was -3.4e-05 (inactive). Besides, the slope in assay [6] is 0.00659 (inactive).
In the case of `S=C(c1ccc(N2CCOCC2)cc1)N1CCCCC1`, in assay [1], the cell count was determined as 375. The inhibition in assay [1] was -1.3% (inactive); in assay [3], -68.1% (inactive); in assay [7] it was -29.8% (inactive); in assay [8] it was -15.7% (inactive). Further, in assay [2], the inhibition of aggregation is 4.1% (inactive). The nuclei count in assay [2] and in assay [3] was 111% throughout. Further, the fluorescence slope in assay [4] is -0.535 (inactive). Further, in assay [5], the NADPH fluorescence slope is -2e-05 (inactive). In addition, the slope in assay [6] is 0.00689 (inactive).
As for `O=C1NCC(COCc2ccccc2)O1` (centres undefined), in assay [1], the cell count was 432. Besides, the inhibition is -3% (inactive) in assay [1], 25.1% (inactive) in assay [3], 8.89% (inactive) in assay [7] and 21% (inactive) in assay [8]. The inhibition of aggregation in assay [2] is 21% (inactive). The nuclei count in assay [2] came out at 87.4%; in assay [3], 102%. The fluorescence slope in assay [4] is -0.496 (inactive). Also, the NADPH fluorescence slope in assay [5] was -5.3e-05 (inactive). Moreover, the slope in assay [6] is 0.00525 (inactive).
As for `COc1ccc(NS(=O)(=O)c2coc(C(N)=O)c2)cc1Cl`, in assay [1], the cell count is 734. Further, the inhibition is -6.3% (inactive) in assay [1], -27.2% (inactive) in assay [3], 6.28% (inactive) in assay [7] and 29.4% (inactive) in assay [8]. Further, the inhibition of aggregation in assay [2] is 24% (inactive). For the same compound, the nuclei count amounted to 86.4% in assay [2] and 116% in assay [3]. Also, in assay [4], the fluorescence slope was -0.605 (inactive). Moreover, the NADPH fluorescence slope in assay [5] was 1.2e-05 (inactive). Also, in assay [6], the slope was 0.00632 (inactive).
For `CCN(CC)c1nc2cc(OC)ccc2cc1C#N`, the cell count in assay [1] amounted to 386. For the same compound, the inhibition in assay [1] is -7.8% (inactive); in assay [3], -50.8% (inactive); in assay [7], 12.7% (inactive); in assay [8], 41% (inactive). In assay [2], the inhibition of aggregation was 8.6% (inactive). Besides, the nuclei count was found to be 101% in assay [2] and 114% in assay [3]. Besides, the fluorescence slope in assay [4] was -0.584 (inactive). For the same compound, the NADPH fluorescence slope in assay [5] was -6.9e-06 (inactive). For the same compound, the slope in assay [6] is 0.00563 (inactive).
Turning to `CC1=C(C(=O)Nc2ccccc2C)C(c2ccc(C)o2)N2C(=O)CSC2=N1` (centres undefined), the cell count in assay [1] amounted to 642. Further, the inhibition is -16.7% (inactive) in assay [1], -5.9% (inactive) in assay [3], 16.5% (inactive) in assay [7] and 21.5% (inactive) in assay [8]. In addition, the inhibition of aggregation in assay [2] is 0% (inactive). For the same compound, the nuclei count in assay [2] amounted to 106%; in assay [3], 95.6%. Also, the fluorescence slope in assay [4] was -0.44 (inactive). The NADPH fluorescence slope in assay [5] was -1.8e-05 (inactive). Further, in assay [6], the slope is 0.00436 (inactive).
Take `Fc1cccc2sc(Nc3nnc(-c4ccco4)o3)nc12`: in assay [1], the cell count was determined as 404. Further, the inhibition in assay [1] is -3.6% (inactive); in assay [3], -0.9% (inactive); in assay [7], -39.7% (inactive); in assay [8], -83% (inactive). Besides, the inhibition of aggregation in assay [2] is 2.5% (inactive). For the same compound, the nuclei count was determined as 109% in assay [2] and 94.5% in assay [3]. Further, the fluorescence slope in assay [4] was -0.501 (inactive). Moreover, in assay [5], the NADPH fluorescence slope was -4.9e-05 (inactive). Moreover, the slope in assay [6] was 0.0148 (active).
Turning to `Cc1cc2ccccc2n1CCNC(=O)c1ccc(S(=O)(=O)N2CCOCC2)cc1`, the cell count in assay [1] is 194. For the same compound, the inhibition is 0.8% (inactive) in assay [1], -41.3% (inactive) in assay [3], 13.5% (inactive) in assay [7] and 30% (inactive) in assay [8]. In addition, the inhibition of aggregation in assay [2] was 14.3% (inactive). Also, the values for the nuclei count in assay [2] and in assay [3] were 93.1% and 101%, respectively. Moreover, in assay [4], the fluorescence slope is -0.603 (inactive). The NADPH fluorescence slope in assay [5] is -1.9e-05 (inactive). Also, the slope in assay [6] was 0.00522 (inactive).
For the compound `Cc1ccc(CCP(=O)(O)CN2CCOCC2)cn1`, the cell count in assay [1] came out at 380. In addition, the inhibition in assay [1] is 5.9% (inactive); in assay [3] it was 4.3% (inactive); in assay [7], -1.89% (inactive); in assay [8], 33.2% (inactive). In addition, the inhibition of aggregation in assay [2] is -2.2% (inactive). Further, the results for the nuclei count in assay [2] and in assay [3] were 100% and 95.2%, respectively. Also, the fluorescence slope in assay [4] is -0.437 (inactive). In addition, the NADPH fluorescence slope in assay [5] was 3.3e-05 (inactive). Besides, the slope in assay [6] is 0.00662 (inactive).
For the compound `O=C(Nc1ccc2c(c1)nc1n2CCSC1)c1ccccc1`, the cell count in assay [1] came out at 487. Further, the inhibition in assay [1] was -0.5% (inactive); in assay [3], -0.8% (inactive); in assay [7], -30.3% (inactive); in assay [8], -80.3% (inactive). For the same compound, the inhibition of aggregation in assay [2] is 13.7% (inactive). The nuclei count in assay [2] stood at 106%; in assay [3], 119%. The fluorescence slope in assay [4] was -0.444 (inactive). Moreover, in assay [5], the NADPH fluorescence slope was -1.4e-05 (inactive). The slope in assay [6] is 0.00391 (inactive).
In the case of `Cc1ccccc1NC(=O)CSc1nnc(Cc2cccn2C)n1-c1ccc(F)cc1`, the cell count in assay [1] came to 813. Further, the inhibition was 4.2% (inactive) in assay [1], -61% (inactive) in assay [3], -3.98% (inactive) in assay [7] and 29.4% (inactive) in assay [8]. Besides, the inhibition of aggregation in assay [2] was 0% (inactive). For the same compound, the nuclei count was 98.8% in assay [2] and 114% in assay [3]. For the same compound, in assay [4], the fluorescence slope was -0.618 (inactive). For the same compound, in assay [5], the NADPH fluorescence slope was 1.1e-05 (inactive). In addition, the slope in assay [6] is 0.00577 (inactive).
For `COc1ccccc1OCC(=O)Nc1ccc(S(=O)(=O)Nc2nc(C)cc(C)n2)cc1`, in assay [1], the cell count turned out to be 376. Moreover, the inhibition in assay [1] was 0% (inactive); in assay [3], -84% (inactive); in assay [7] it was 11.5% (inactive); in assay [8], 17.1% (inactive). Besides, in assay [2], the inhibition of aggregation is -13.8% (inactive). In addition, the nuclei count in assay [2] was 102%; in assay [3], 121%. In addition, the fluorescence slope in assay [4] was -0.335 (inactive). Further, the NADPH fluorescence slope in assay [5] was -6.1e-05 (inactive). Also, the slope in assay [6] was 0.00524 (inactive).

The values above are taken from PubChem BioAssay.
